# JMJD2A Tudor = blocks the human JMJD2A Tudor domain. O75164. AlphaScreen JMJD2A-Tudor / H3K4me3 peptide binding. actives 4.4% (n = 390,000). AID 504339. Potency, µM (titrated, usually from 114 µM), without a hit: at the highest dose activity change, negative = inhibition, most hits filed as inhibitors; note: potency is the fitted concentration of half-maximal effect; % is set by controls: 0 for no effect and ±100 for the full control effect; nearly all actives have a fitted effect of over 50% in size
# HP1b chromo inh = HP1-beta chromodomain-methylated histone interaction inhibition. Potency, µM (top dose mostly 114 µM), without a hit: top-dose activity change, negative = inhibition, most hits filed as inhibitors. P83916. AID 540317. actives 0.56% (n = 390,000). AlphaScreen HP1-beta / biotin-H3K9me3 peptide binding; note: potency is the fitted concentration of half-maximal effect; nearly all actives have a fitted effect of over 70% in size
#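 HP1-beta protein (50 nM final) preincubated 30 min at room temperature with biotinylated H3(1-18)K9me3 peptide (50 nM) in PBS pH 7.4, 0.01% Tween-20, then compound added for 30 min. AlphaScreen streptavidin donor/nickel chelate acceptor beads (10 ug/mL final), 30 min dark, luminescence read.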
# G9a inh = G9a (human) methyltransferase inhibition; G9a H3K9 monomethylation, AlphaScreen, 2 h; Potency, µM (top dose mostly 102 µM), inactives show at the top dose activity, negative = inhibition, usual class: inhibitors; actives 8.8% (n = 350,000); note: potency is the fitted concentration of half-maximal effect; % is set by controls: 0 for no effect and ±100 for the full control effect; nearly all actives have a fitted effect of over 75% in size
#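 G9a (20 nM) was preincubated 15 min with compound, then reacted 2 h at room temperature with 500 nM biotin-H3K9 peptide and 20 µM SAM. Monomethyl-H3K9 detected by AlphaScreen using anti-H3K9me1 antibody.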
# Six1-Eya2 inh = inhibitors of human Six1/Eya2 interaction. Q15475+O00167. AlphaScreen GST-Six1/His-Eya2 binding, biochemical; hits give low values. activity change, % (concentration not given with the values). actives 0.56% (n = 360,000). AID 651725; in the data active = activity change below about -65%; inconclusive = mostly about -30% to -63%; note: % is set by controls: 0 for no effect and ±100 for the full control effect
#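 Six1/Eya2 binding was read as AlphaScreen signal after compounds were pinned into GST-Six1 plus His-tagged Eya2 (5X stock 250/500 nM) in pH 8.0 Tris/NaCl/TCEP buffer, beads added, then incubated 1 h, 37 C, dark.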
# CtBP-E1A blk = CtBP/E1A binding inhibition | AID 651724 | actives 0.49% (n = 340,000) | AlphaScreen GST-E1A/His-CtBP binding, 1536-well; hits give low values | activity change, % (concentration not given with the values); in the data active = activity change below about -65%; inconclusive = mostly about -30% to -63%; note: % is set by controls: 0 for no effect and ±100 for the full control effect
#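 AlphaScreen with 125 nM GST-E1A and 125 nM His-CtBP (5X stocks) in Tris pH 8.0, 300 mM NaCl, BSA, Tween 20, TCEP. Compounds preincubated 2 h at 37 deg C, then glutathione donor/nickel acceptor beads added for 1 h at 37 deg C in dark.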
# BAZ2B block = BAZ2B (human) inhibition; actives 4.4% (n = 360,000); Potency, µM (top dose mostly 114 µM), inactives show at the highest dose activity change, negative = inhibition, hits mostly inhibitors; AlphaScreen BAZ2B-H3K14Ac peptide displacement; note: potency is the fitted concentration of half-maximal effect; % is set by controls: 0 for no effect and ±100 for the full control effect; nearly all actives have a fitted effect of over 60% in size
# Target sequence (Q9UIF8 whole entry, looked up): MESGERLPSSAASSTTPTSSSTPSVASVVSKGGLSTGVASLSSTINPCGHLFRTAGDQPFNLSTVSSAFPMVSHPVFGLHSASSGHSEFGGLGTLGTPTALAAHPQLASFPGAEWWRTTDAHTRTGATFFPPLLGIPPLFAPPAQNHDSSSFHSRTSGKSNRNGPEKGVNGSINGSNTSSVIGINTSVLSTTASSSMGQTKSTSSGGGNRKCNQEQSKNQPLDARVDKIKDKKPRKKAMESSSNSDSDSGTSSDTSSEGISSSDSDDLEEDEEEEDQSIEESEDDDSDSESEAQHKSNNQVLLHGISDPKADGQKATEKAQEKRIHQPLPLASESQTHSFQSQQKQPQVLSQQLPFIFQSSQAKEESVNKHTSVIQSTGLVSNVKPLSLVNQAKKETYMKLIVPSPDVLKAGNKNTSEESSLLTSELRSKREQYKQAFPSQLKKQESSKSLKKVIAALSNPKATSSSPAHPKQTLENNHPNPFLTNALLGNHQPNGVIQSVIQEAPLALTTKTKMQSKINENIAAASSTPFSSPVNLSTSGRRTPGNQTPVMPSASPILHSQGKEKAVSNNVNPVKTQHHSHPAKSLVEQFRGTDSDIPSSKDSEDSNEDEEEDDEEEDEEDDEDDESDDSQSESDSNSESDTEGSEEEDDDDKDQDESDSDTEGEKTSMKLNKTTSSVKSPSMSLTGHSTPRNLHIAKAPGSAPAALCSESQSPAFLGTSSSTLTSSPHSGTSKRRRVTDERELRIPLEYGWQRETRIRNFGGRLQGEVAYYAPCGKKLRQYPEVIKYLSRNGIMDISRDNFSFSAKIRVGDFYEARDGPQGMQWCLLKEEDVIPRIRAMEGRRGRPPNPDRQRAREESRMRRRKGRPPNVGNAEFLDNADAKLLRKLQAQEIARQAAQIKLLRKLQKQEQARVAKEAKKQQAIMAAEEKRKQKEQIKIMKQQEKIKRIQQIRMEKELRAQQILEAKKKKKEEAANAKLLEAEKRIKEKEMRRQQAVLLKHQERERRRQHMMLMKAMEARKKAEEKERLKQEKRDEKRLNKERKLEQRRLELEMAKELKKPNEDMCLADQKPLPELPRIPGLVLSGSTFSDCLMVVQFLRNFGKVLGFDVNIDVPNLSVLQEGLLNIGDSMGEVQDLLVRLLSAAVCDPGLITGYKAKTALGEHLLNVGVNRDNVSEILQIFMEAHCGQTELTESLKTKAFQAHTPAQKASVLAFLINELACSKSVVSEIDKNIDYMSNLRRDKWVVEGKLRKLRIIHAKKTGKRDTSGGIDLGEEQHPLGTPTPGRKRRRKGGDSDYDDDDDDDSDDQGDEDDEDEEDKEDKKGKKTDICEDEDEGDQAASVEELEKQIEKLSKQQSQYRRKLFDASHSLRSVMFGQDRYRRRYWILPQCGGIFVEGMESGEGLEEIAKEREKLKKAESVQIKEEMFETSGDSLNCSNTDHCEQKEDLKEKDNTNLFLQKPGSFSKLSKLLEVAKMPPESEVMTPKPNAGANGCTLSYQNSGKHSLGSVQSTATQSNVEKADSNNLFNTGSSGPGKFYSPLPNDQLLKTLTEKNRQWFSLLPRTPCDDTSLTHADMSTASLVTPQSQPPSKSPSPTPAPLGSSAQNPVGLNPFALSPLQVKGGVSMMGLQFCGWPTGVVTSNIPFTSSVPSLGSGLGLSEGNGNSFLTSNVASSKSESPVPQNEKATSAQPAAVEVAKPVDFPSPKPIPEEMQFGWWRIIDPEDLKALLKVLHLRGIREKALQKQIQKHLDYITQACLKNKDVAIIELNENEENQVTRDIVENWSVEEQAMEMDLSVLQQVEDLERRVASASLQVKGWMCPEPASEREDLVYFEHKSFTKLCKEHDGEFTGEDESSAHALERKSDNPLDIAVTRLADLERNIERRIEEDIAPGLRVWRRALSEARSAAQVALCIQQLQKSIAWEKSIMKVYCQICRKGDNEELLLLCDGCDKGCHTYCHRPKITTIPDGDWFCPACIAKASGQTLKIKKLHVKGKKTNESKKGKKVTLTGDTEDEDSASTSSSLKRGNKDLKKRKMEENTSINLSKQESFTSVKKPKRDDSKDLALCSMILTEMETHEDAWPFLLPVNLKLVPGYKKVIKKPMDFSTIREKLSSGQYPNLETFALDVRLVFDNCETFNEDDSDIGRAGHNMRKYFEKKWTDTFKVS
#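 BAZ2B (50 nM) with biotin-H3(5-23)K14Ac peptide (50 nM) in PBS pH 7.4, 0.01% Tween-20, preformed 30 min, then compound 30 min at room temperature; top concentration 110uM. AlphaScreen streptavidin donor/nickel chelate acceptor beads (10 ug/mL final), 20 min dark, signal read.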
# * marks the source's active call; other numbers are inactive results; ? = inconclusive; / = no result given; [ ] = remark or other dose. Hits are enriched below; roughly 10% of the tested compounds scored in any of these assays. Unless noted, calls come from the whole dose curve; as a rule, active = well fitted inhibition curve with a large enough effect; inconclusive = small, poorly fitted or top-dose-only effect; inactive = no such curve, though single readings can be large or run the other way.
SMILES,JMJD2A Tudor,HP1b chromo inh,G9a inh,Six1-Eya2 inh,CtBP-E1A blk,BAZ2B block
COc1ccc(S(=O)(=O)N2CCN(Cc3ccc(OC)c(OC)c3)CC2)cc1,-8%,55%,/,15,-19,7%
Cc1ccc(CSc2ncc(Cl)c(C(=O)Nc3nnc(C)s3)n2)cc1,-26%,4%,8%[59 µM],/,/,-12%
CCOc1cc(/C=N/Nc2nc(C)cc(=O)[nH]2)ccc1O,-14%,39%,-35%[2.33 µM],?,?,-9%
O=C(C[n+]1ccccc1)N/N=C/c1cccc(Cl)c1Cl,-14%,38%,-9%,-4,/,-26%
Nc1nc(C23CC4CC(CC(Cl)(C4)C2)C3)cs1,-26%,9%,6%[59 µM],-22,-5,71µM*
Cc1ccccc1NC(=O)CN1C(=S)NC(C)(C)CC1C (centres undefined),-3%,-9%,18µM*,1,14,4%
O=C(/C=C/c1ccc([N+](=O)[O-])cc1)/C=C/c1ccco1,/,/,10µM*,/,/,28µM*
COc1ccc(/C(O)=C2/C(=O)C(=O)N(CC3CCCO3)C2c2cccc(O)c2)cc1 (centres undefined),50µM*,-4%,?,8,2,-26%
COC(=O)C(C)Oc1cc(OC(C)C(=O)OC)c2c(C)c(Cl)c(=O)oc2c1 (centres undefined),-5%,48%,-4%,-3,5,-1%
COC(=O)C1=C(C)N(Cc2ccco2)C(=O)N[C@H]1c1cccc(C(F)(F)F)c1,-25%,3%,?,-12,/,-33%
Clc1nc(Cl)nc(-c2cn(-c3ccccc3)c3ccccc23)n1,79µM*,18%,13µM*,-1,/,?
O=C(O)c1cc(N2C(=O)C=CC2=O)cc(N2C(=O)C=CC2=O)c1,2.2µM*,5.6µM*,/,-74*,-11,/
COc1cc(NC(=O)c2cc(Cl)ccc2Cl)ccc1NC(=O)c1cc2ccccc2o1,-20%,57%,6%[59 µM],/,/,0%
O=C(CN1CCN(c2ncccn2)CC1)NCCC1=CCCCC1,3.2µM*,?,?,3,29,50µM*
CC1(C)c2[nH]c3ccccc3c2C[C@@H]2C(=O)N(Cc3ccco3)C(=O)N21,-33%,20%,/,/,/,/
CC(c1n[nH]c(=S)n1Cc1ccccc1)N(C)C (centres undefined),?,-12%,10µM*,1,10,-8%
CCOc1ccc(C(=O)Nc2ccc(N3CCN(C(C)=O)CC3)cc2)cc1[N+](=O)[O-],-27%,-14%,?,6,/,?
CCOC(=O)c1nc(NNC(=O)c2ccc([N+](=O)[O-])cc2)sc1C,?,-13%,45µM*,-20,-17,?
CCCc1[nH]nc2c1C(c1ccc(O)cc1OCC)C(C#N)=C(N)O2 (centres undefined),-18%,5%,?,-29,0,79µM*
Cc1ccc(CN2CCC(C(=O)NCCC(C)C)CC2)o1,45µM*,?,32µM*,-11,-12,?
COC(=O)c1ccc(C)c(NC(=O)c2nn(C)c(=O)c3ccccc23)c1,-15%,23%,-2%,0,2,-2%
O=C(/C=C\c1ccco1)Nc1nc(-c2ccc3ccccc3c2)cs1,-17%,5%,50µM*,5,20,?
COc1cc(/C=C(\C#N)c2nc(-c3cc4ccccc4oc3=O)cs2)ccc1O,-27%,-7%,?,-7,-7,-33%
CC(C)N(C(=O)CSc1nnc(-c2cc3ccccc3cc2O)n1Cc1ccco1)C(C)C,-35%,11%,13µM*,-14,-10,-31%
O=[N+]([O-])c1cc2c(cc1C=Nc1ccccc1)OCO2,?,-34%,?,-14,-10,?
SMILES,JMJD2A Tudor,HP1b chromo inh,G9a inh,Six1-Eya2 inh,CtBP-E1A blk,BAZ2B block
O=C(N/N=C\c1ccc([N+](=O)[O-])s1)C1COc2ccccc2O1 (centres undefined),?,-3%,13%,-2,1,-38%
CCN1CCN(CCOc2ccccc2OCc2ccccc2)CC1,13µM*,?,20µM*,-7,/,22µM*
O=C(NCc1ccco1)c1ccc(S(=O)(=O)N2CCOCC2)cc1,?,?,13µM*,-4,2,79µM*
Cn1nnc(C(O)CN2CCOCC2)n1 (centres undefined),3%,36%,79µM*,9,2,-7%
Cc1ccc(CN(Cc2ccco2)C(=O)COc2cc(C)c(Cl)c(C)c2)cc1,37%,61%,48%[59 µM],/,/,31%
Cc1cccc(NS(=O)(=O)c2ccc3[nH]c4c(c3c2)CCCCCC4)c1,?,8%[57 µM],16µM*,/,/,-29%
NC(c1csc(Nc2cc(NCc3ccco3)ncn2)n1)c1ccccc1Cl (centres undefined),/,/,/,?,-80*,/
COC(=O)C1CCN(C(=O)C2CC(=O)N(c3ccc(C)c(Cl)c3)C2)CC1 (centres undefined),-2%,27%[57 µM],/,-9,0,/
S=c1[nH]nc(-c2ccccn2)n1/N=C/c1ccc(Br)s1,7.9µM*,14%,1.3µM*,-77*,7,13µM*
CCc1cc2ccccc2nc1SCC(=O)NC1CCCC1,-5%,-7%,13%[59 µM],1,2,2%
Cc1cccc(Cn2c(SCc3ccc(C(=O)NCCc4ccccc4)cc3)nc3cccnc32)c1,-17%,33%,-48%[59 µM],/,/,-4%
O=C(CCN1C(=O)/C(=C/c2ccccc2Cl)SC1=S)N1CCCC1,?,?,13%,18,0,25µM*
COc1ccccc1NC(=O)c1sc(NC(=O)c2ccco2)c(C#N)c1C,-7%,7%,-3%[59 µM],0,5,-6%
Cc1ccc(CN2CCc3[nH]c(=O)[nH]c(=O)c3C2)cc1,-29%,8%,-2%,7,5,-5%
O=C(CN1C(=O)COc2ccc(S(=O)(=O)N3CCOCC3)cc21)NCc1ccc(F)cc1,7%,46%,-2%[59 µM],/,/,-3%
Oc1ccc(N=Nc2n[nH]c(-c3ccccc3)n2)cc1,?,-9%,3.2µM*,-13,-7,?
CCCCOc1ccc(-c2nn(-c3ccccc3)cc2C2NC(=O)NC(C)=C2C(=O)OC)cc1 (centres undefined),?,-13%,-23%[59 µM],/,/,-28%
Cc1ccc(-n2nc3c(=O)n(C(C)C(=O)NCc4ccc(Cl)cc4)nc(C)c3c2C)cc1 (centres undefined),-33%,48%,-18%[59 µM],-4,-10,?
Cc1cc(C)nc(NNS(=O)(=O)c2ccc(Cl)cc2)n1,?,-5%,/,25,0,/
O=c1[nH]c(C2CCN(S(=O)(=O)c3ccc([N+](=O)[O-])cc3)CC2)nc2c1nnn2Cc1ccccc1,-19%,4%,-2%,1,5,?
